# Results from PubChem BioAssay AID743313 (Broad Institute, 2014).
# A number with no mark means an inactive call. Active and inactive are the calls of the source.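 The calls were made as follows: active = cell killing with a fitted half-maximal concentration no more than twice the top valid dose used; inconclusive = flat curve with a moderate signal drop, or poor fit; inactive = the rest.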
# Assay: HepG2 cell cytotoxicity, dose response, cytotoxicity control, plate reader, dry powder, set 7 (AID 743313)
# Settings: HepG2 viability, ATP luminescence (CellTiter-Glo), 72 h; series mostly up to 26 µM; activity change, negative = cytotoxicity: at the top concentration
Compound,outcome,"activity change, negative = cytotoxicity [%]"
Cc1cccc(OCCn2c(=S)[nH]c3cc(F)ccc32)c1,inactive,
Fc1ccccc1OCCn1c(=S)[nH]c2ccccc21,,-9.67
Cc1ccc(OCCn2c(SCCO)nc3ccccc32)c(C(C)C)c1,,-26.3
Cc1cccc(OCCn2c(=S)[nH]c3ccc(C(F)(F)F)cc32)c1,,-9.92
S=c1[nH]c2cccc(Cl)c2n1CCOc1ccccc1,inactive,
Cc1cccc(OCCn2c(=S)[nH]c3ccccc32)c1,,-3.15
Cc1ccc(C(C)C)c(OCCn2c(=S)[nH]c3cccc(C)c32)c1,,-14.8
Cc1ccc(OCCn2c(=S)[nH]c3ccccc32)c(C(C)C)c1,inactive,
Cc1ccc(OCCn2c(=S)[nH]c3ccccc32)cc1,,-6.11
CC(C)(C)c1ccc(OCCn2cnc3ccccc32)cc1,,-14.3
Cc1ccc2c(c1)[nH]c(=S)n2CCOc1ccccc1,inactive,
COCc1nc2ccccc2n1CCOc1ccc(C(C)(C)C)cc1,,-11.4
Cc1ccc(C(C)C)c(OCCn2c(=S)[nH]c3cccc(F)c32)c1,,-19.6
Cc1ccc(C(C)C)c(OCCn2c(=S)[nH]c3c(Cl)cccc32)c1,,-12.2
S=c1[nH]c2ccccc2n1CCOc1ccc(Cl)cc1,,-18.1
S=c1[nH]c2cc(Cl)ccc2n1CCOc1ccccc1,,-11.3
Cc1ccc(C(C)C)c(OCCn2c(=S)[nH]c3ccc(Cl)cc32)c1,,-7.22
CC(C)c1ccc(OCCn2c(=S)[nH]c3ccccc32)cc1,,-24
Fc1ccc2[nH]c(=S)n(CCOc3ccccc3)c2c1,,-2.84
O=c1[nH]c2ccccc2n1CCOc1ccccc1,,-5.21
Fc1cccc(OCCn2c(=S)[nH]c3ccccc32)c1,,-8.16
Cc1cccc(OCCn2c(=S)[nH]c3cc(C(F)(F)F)ccc32)c1,,-32.5
Cc1ccccc1OCCn1c(=S)[nH]c2ccccc21,,-15.7
COc1cccc(OCCn2c(=S)[nH]c3ccccc32)c1,,-0.915
COc1ccccc1OCCn1c(=S)[nH]c2ccccc21,,-4.97
CSc1nc2ccccc2n1CCOc1cc(C)ccc1C(C)C,,-10.2
